# In PubChem BioAssay AID449762 (Southern Research Specialized Biocontainment Screening …, 2010):
# Several values for one entry are separate records, joined by “and”; a condition that tells them apart may be missing. Equal entries are not always repeated. In all, about 330,000 compounds went through this assay and about 1,900 (0.58%) were called active. About 4% were inconclusive and are not listed. Rule as the data show it: inconclusive = inhibition above about 70% without an active follow-up result; inactive = below that. The list is a sample of the results. Measured potencies and affinities stand elsewhere.
# Test: M. tuberculosis growth inhibition, HTS (AID 449762);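 also: bacterial growth assessed after seven days of incubation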
# Details: M. tuberculosis H37Rv growth inhibition, 7H9 media; at 25 µM; active compounds read high
row,Structure (SMILES),inhibition
1,O=C(NCc1ccccc1)c1cccc(Br)n1,2.81% (inactive)
2,CC(C)n1cc(CNC(=O)C2CCC(=O)N(Cc3ccccc3F)C2)cn1 (stereo not drawn),5.12% (inactive)
3,COCCN(C(=O)c1cccc(N2C(=O)CCC2=O)c1)c1nc(-c2ccc([N+](=O)[O-])cc2)cs1,31.4% (inactive)
4,O=C(OCc1ccc([N+](=O)[O-])cc1)C1CC(=O)N(Cc2ccccc2)C1 (stereo not drawn),6.8% (inactive)
5,Cc1cc(C)n(CCC(=O)N=Nc2c(O)[nH]c3ccccc23)n1,3.85% (inactive)
6,CCC1CCCCN1CCCNC(=O)CSc1nc2nc(C)c(Cc3ccccc3Cl)c(C)n2n1 (stereo not drawn),4.72% (inactive)
7,COc1ccccc1N1CCN(/N=C\c2ccccc2)CC1,4.03% (inactive)
8,Cc1ccc(N2CCN(/N=C/C(Cl)=C/c3ccccc3)CC2)cc1,4.03% (inactive)
9,Cc1c(C(=O)Nc2ccc3c4c(cccc24)CC3)cccc1[N+](=O)[O-],27.6% (inactive)
10,O=C(Nc1ccc2c3c(cccc13)CC2)c1cccc([N+](=O)[O-])c1,-7.19% (inactive)
11,COc1ccc(-c2cc(C)no2)cc1S(=O)(=O)N1CCN(C(=O)c2ccco2)CC1,-7.17% (inactive)
12,COc1ccc(CCN=C(N)C(C)c2ccccc2)cc1OC (stereo not drawn),-10.7% (inactive)
13,CC(C)Cc1ccc(C(C)C(=N)N)cc1 (stereo not drawn),6.85% (inactive)
14,CCOC(=O)c1c(-c2ccc(Cl)cc2)csc1NC(=O)CNCc1ccco1,3.78% (inactive)
15,CCOC(=O)c1c(-c2ccc(OC)cc2)csc1NC(=O)CSc1ccccc1,3.36% (inactive)
16,COC(=O)c1c(NC(C)=O)sc(C(=O)N2CCOCC2)c1C,2.88% (inactive)
17,COC(=O)c1c(NC(=O)C(C)C)sc(C(=O)N2CCOCC2)c1C,-8.29% (inactive)
18,S=C(NCc1ccncc1)Nc1cc(Cl)cc(Cl)c1,69.9% (inactive)
19,COC(c1ccccc1)c1nnc(CCC(=O)N(C)CCCC2CCCC2)o1 (stereo not drawn),3.33% (inactive)
20,O=C(CCc1nnc(CCCc2ccccc2)o1)NCCc1ccccc1,3.96% (inactive)
21,O=C(CCc1nnc(CCCCc2ccccc2)o1)NCCC1CCCCO1 (stereo not drawn),-2.58% (inactive)
22,CN(C(=O)CCc1nnc(-c2ccc(-c3ccccc3)cc2)o1)C1CCOCC1,-8.56% (inactive)
23,COc1ccc(C2=CSC3=NCCN23)cc1,4.38% (inactive)
24,CCC(=NCc1cccnc1)c1c(O)n(Cc2ccccc2)c(=O)[nH]c1=O,-0.2% (inactive)

row,Structure (SMILES),inhibition
1,COc1ccc(NC(=O)Cn2c(=O)n(-c3ccccc3)c(=O)c3oc4ccccc4c32)c(OC)c1,-0.2% (inactive)
2,CC1(C)CC(=O)CC(=Nc2ccc(C(=O)O)cc2)C1,2.32% (inactive)
3,COc1ccc(OC)c(C(c2nnnn2Cc2ccccc2)N2CCN(C)CC2)c1 (stereo not drawn),5.62% (inactive)
4,Cc1ccc(CN2CCN(/N=C\c3cccc([N+](=O)[O-])c3)CC2)cc1,55.9% (inactive)
5,O=[N+]([O-])c1cc(/C=N/N2CCCCC2)ccc1Cl,1.34% (inactive)
6,Nc1c2c(nc3ccn(-c4ccccc4)c(=O)c13)CCCCC2,3.82% (inactive)
7,Nc1c2c(nc3ccccc13)CCC2,-1.89% (inactive)
8,CCNC(=O)c1nc[nH]c1C(=O)NCC,-0.32% (inactive)
9,COc1ccc2c(c1OC)C(=O)N1c3ccccc3COC21 (stereo not drawn),-4.65% (inactive)
10,CC1CC(C)CN(C(=O)c2cc3c(=O)n4ccccc4nc3s2)C1 (stereo not drawn),9.39% (inactive)
11,COc1cccc(CNS(=O)(=O)c2cccc(S(=O)(=O)N3CCOCC3)c2)c1,5.34% (inactive)
12,COc1ccccc1C1CC(c2ccc(Cl)cc2Cl)Nc2nc(N)nn21 (stereo not drawn),-6.06% (inactive)
13,O=C(COc1ccc(F)cc1)NNC(=O)c1cc2ccccc2oc1=O,-1.43% (inactive)
14,O=C(COc1ccccc1)NNC(=O)c1cc2ccccc2oc1=O,-4.55% (inactive)
15,CCOc1cc(N2CCOCC2)c(OCC)cc1NC(=O)c1ccc(OC)c(S(=O)(=O)N2CCOCC2)c1,-2.5% (inactive)
16,Cc1c(NS(=O)(=O)c2cccc(C(=O)NCc3ccc(Cl)cc3)c2)c(=O)n(-c2ccccc2)n1C,-7.86% (inactive)
17,CCOC(=O)c1csc(-c2ccc(OC)c(OC)c2)n1,6.33% (inactive)
18,CCOC(=O)c1csc(N)n1,-3.93% (inactive)
19,O=C(Nc1cccc(Cl)c1)NC1CC2CCC(C1)N2Cc1cccs1 (stereo not drawn),-7% (inactive)
20,CCOc1ccc(-c2c[n+]3c(n2-c2ccccc2)CCCCC3)cc1,-9.73% (inactive)
21,CCOc1ccc(-n2c(-c3ccccc3)c[n+]3c2CCCCC3)cc1,-7.91% (inactive)
22,Cc1nc(NC(=O)COC(=O)C2CC2C)c(Cl)cc1Cl (stereo not drawn),-3.52% (inactive)
23,Cc1ccccc1Nc1nc(N)nc(COC(=O)c2ccccc2)n1,-4.25% (inactive)
24,Cc1ccccc1Nc1nc(N)nc(COC(=O)c2ccco2)n1,10.5% (inactive)

row,Structure (SMILES),inhibition
1,CC1CN(c2ccc([N+](=O)[O-])c(NCCOc3ccccc3)c2)CCN1 (stereo not drawn),22.7% (inactive)
2,CC1CN(c2ccc([N+](=O)[O-])c(NCCOc3ccccc3)c2)CC(C)N1 (stereo not drawn),18.3% (inactive)
3,O=C(NCc1ccc2c(c1)OCO2)c1c(F)c(F)c(F)c(F)c1F,4.75% (inactive)
4,Cc1csc2nc(O)c(C(=O)NCCC3=CCCCC3)c(=O)n12,49.8% (inactive)
5,O=C(NCCC1=CCCCC1)c1c(O)nc2ccccn2c1=O,-7.18% (inactive)
6,Cc1csc2nc(O)c(C(=O)NCc3ccc4c(c3)OCO4)c(=O)n12,28.7% (inactive)
7,Cc1ccc(C)c(C(=O)n2cnnc2N)c1,-9.61% (inactive)
8,NC(=O)C1c2ccccc2Oc2ccccc21,-5.49% (inactive)
9,Cc1cc(C)nc(N2CCCC(C(=O)NC(C)C)C2)n1 (stereo not drawn),0.18% (inactive)
10,O=C(NC(NC(=S)Nc1cc(Cl)ccc1Cl)C(Cl)(Cl)Cl)c1ccco1 (stereo not drawn),11.3% (inactive)
11,O=C(Nc1cc(Cl)ccc1Cl)c1ccco1,-6.05% (inactive)
12,C[C@H](CO)N1C[C@H](C)[C@@H](CN(C)S(=O)(=O)c2cccs2)Oc2ccc(NC(=O)Nc3ccccc3)cc2C1=O,-4.72% (inactive)
13,COc1ccc(NC(=O)Nc2ccc3c(c2)C(=O)N([C@H](C)CO)C[C@H](C)[C@@H](CN(C)S(=O)(=O)c2cccs2)O3)cc1,2.72% (inactive)
14,CCCc1nc2nc(C)c(NS(=O)(=O)c3ccc(Cl)cc3)c(=O)n2[nH]1,-4.54% (inactive)
15,CC(C)=NNc1nc2c(c(=O)n(C)c(=O)n2C)n1CCc1ccccc1,-14.4% (inactive)
16,Cc1ccc(/C=C/S(=O)(=O)NCC(=O)OCC(=O)Nc2ccc(C(N)=O)cc2)cc1,-3.63% (inactive)
17,Cc1ccc(/C=C/S(=O)(=O)NCC(=O)OCC(=O)NCc2ccccc2)cc1,6.29% (inactive)
18,O=C(NC1CCSc2ccccc21)c1cc([N+](=O)[O-])ccc1N1CCOCC1 (stereo not drawn),-4.07% (inactive)
19,Nc1n[nH]c(N)c1N=Nc1ccc(Cl)cc1,0.26% (inactive)
20,Nc1nc(N)c(N=Nc2ccc(Cl)cc2)c(=O)[nH]1,3.75% (inactive)
21,COc1cccc(NC(=O)CSc2ccc3nnc(-c4cccnc4)n3n2)c1,6.73% (inactive)
22,O=C(CN(Cc1ccc(F)cc1)C(=O)CNS(=O)(=O)c1ccc(Cl)cc1)NCC1CCCO1 (stereo not drawn),-7.08% (inactive)
23,CCN1CCN(CC(=O)N2N=C(c3cccs3)CC2c2ccc(C)cc2)C(=O)C1=O (stereo not drawn),12.5% (inactive)
24,CCC(=O)N1N=C(c2cccs2)CC1c1ccc(C)cc1 (stereo not drawn),-0.72% (inactive)

row,Structure (SMILES),inhibition
1,COc1ccccc1NC(=O)CCc1nnc2ccc(N3CCC4(CC3)OCCO4)nn12,-1.86% (inactive)
2,CN1C(=O)CSc2ccc(NC(=O)N3CCOCC3)cc21,8.66% (inactive)
3,CCC(=O)Oc1c(S(=O)(=O)c2ccc(C)cc2)c(C)nn1C(C)(C)C,11.5% (inactive)
4,COc1ccc(Cc2nnc(SCC(=O)Nc3ccccc3C)n(N)c2=O)cc1,-1.95% (inactive)
5,CCOc1ccc(Cc2nnc(SCC(=O)Nc3ccc(OC)cc3)n(N)c2=O)cc1,0.84% (inactive)
6,N#Cc1c(N)n[nH]c1CCCN,0.78% (inactive)
7,Nc1c2ccccc2nc2ccccc12,-8.85% (inactive) and 58.8% (inactive)
8,O=C(O)c1cc(Cl)nc2ccccc12,2.9% (inactive)
9,CCCCOc1ccc(OCCNC(=O)C2CCCN2C(=O)Nc2ccccc2)cc1 (stereo not drawn),8.66% (inactive)
10,COc1cc(C(=S)N2CCOCC2)cc(OC)c1OC(=O)c1ccc(C)cc1,8.19% (inactive)
11,CCCc1nc2ccccc2c(C(=O)O)c1CC,2.61% (inactive)
12,COc1cc2c(cc1OC)C1(Nc3c-2c(C)nn3-c2ccccc2)C(=O)Nc2ccccc21 (stereo not drawn),9.01% (inactive)
13,COc1cc2c(cc1OC)C1(NCC2)C(=O)Nc2ccccc21 (stereo not drawn),4.39% (inactive)
14,COC(=O)c1sc(-c2ccccc2)cc1NC(=O)c1cc(OC)cc(OC)c1,6.45% (inactive)
15,Cc1cccc(C)c1-n1c(C)nn(Cc2ccc([N+](=O)[O-])cc2)c1=O,-15.4% (inactive)
16,C(=N\Nc1nc2ccccc2[nH]1)/c1ccc2c(c1)OCCO2,12.1% (inactive)
17,C(=N\Nc1ccccn1)/c1ccc2c(c1)OCCO2,-4.47% (inactive)
18,O=C(NN1C(=O)NC2(CCCCC2)C1=O)c1ccc(-c2ccc([N+](=O)[O-])cc2)o1,4.8% (inactive)
19,CCOC(=O)C1CCCN(S(=O)(=O)c2cccc3cccnc23)C1 (stereo not drawn),-4.82% (inactive)
20,O=C1N(CCCCN2C(=O)C3(OCCO3)c3ccccc32)c2ccccc2C12OCCO2,-3.23% (inactive)
21,O=C1N(CCCN2C(=O)C3(OCCO3)c3ccccc32)c2ccccc2C12OCCO2,-3.19% (inactive)
